Experimental findings from PubChem BioAssay (NCI) are described below.

Test systems include SK-MEL-2 melanoma; SN12C renal; UO-31 renal; TK-10 renal; ACHN renal; CAKI-1 renal; A498 renal; CCRF-CEM leukemia; MOLT-4 leukemia; SR leukemia; RPMI-8226 leukemia; OVCAR-8 ovarian; OVCAR-5 ovarian; OVCAR-4 ovarian; SK-OV-3 ovarian; IGROV1 ovarian; OVCAR-3 ovarian; HS 578T breast; NCI/ADR-RES ovarian.
Holding throughout (experiment): NCI-60 one-dose screen, 48 h (100 = growth as untreated, 0 = no growth, -100 = all killed)
Conditions in all cases: 10 µM unless noted

The panel holds about 83,000 compounds, 20% with a hit somewhere; the sample as a whole holds those more often.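 Compound tested at a single concentration for 48 hours in 96-well plates; a percent growth value below 10 was scored as active.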 Values without a mark were called inactive. Activity calls are given as the source filed them.

With `CC(=O)OCC(=O)[C@@]1(O)CC[C@H]2[C@@H]3CCC4=CC(=O)CC[C@]4(C)[C@@]3(F)[C@@H](O)C[C@@]21C`, the growth in the assay with SK-MEL-2 melanoma is 104%; in the assay on SN12C renal, 84.2%; with UO-31 renal, 82.5%; with TK-10 renal it was 99.2%; in the assay on ACHN renal, 98.5%; in the assay with CAKI-1 renal it was 115%. In addition, the growth in the assay with A498 renal is 103%; in the assay with CCRF-CEM leukemia it was 71.7%; in the assay with MOLT-4 leukemia it was 90.2%; in the assay on SR leukemia, 99.8%; in the assay with RPMI-8226 leukemia, 62.5%; with OVCAR-8 ovarian, 93.8%. Moreover, the growth with OVCAR-5 ovarian was 80.2%; in the assay with OVCAR-4 ovarian it was 105%; in the assay on SK-OV-3 ovarian, 63.7%; in the assay on IGROV1 ovarian it was 116%; with OVCAR-3 ovarian, 106%; with HS 578T breast it was 112%. In addition, the growth in the assay on NCI/ADR-RES ovarian was 89.6%.

Regarding `CSc1nc2nc3c(nc2c(=O)n1C)C(=O)c1ccccc1C3=O`, the growth in the assay with SK-MEL-2 melanoma was -64.9% (active); with SN12C renal, -76.7% (active); in the assay with UO-31 renal, -86.1% (active); with TK-10 renal, -79.1% (active); with ACHN renal, -95% (active); in the assay on CAKI-1 renal, -35.3% (active). Moreover, the growth was -75.3% (active) in the assay on A498 renal; -11.9% (active) in the assay on MOLT-4 leukemia; 6.56% (active) with SR leukemia; -20.2% (active) with RPMI-8226 leukemia; -8.36% (active) in the assay on OVCAR-8 ovarian; -91.7% (active) in the assay on OVCAR-5 ovarian. For the same molecule, the growth with OVCAR-4 ovarian was -53% (active); in the assay with SK-OV-3 ovarian, -22.2% (active); in the assay on IGROV1 ovarian, -53% (active); in the assay with OVCAR-3 ovarian it was -63.8% (active); with HS 578T breast, -21.6% (active); in the assay with NCI/ADR-RES ovarian, -4.99% (active).

Regarding `COc1ccc(OC)c2c1CCC1(C2)NC(=O)NC1=O` (stereo not given), the growth in the assay on SK-MEL-2 melanoma was 118%; in the assay on SN12C renal, 97.3%; in the assay with UO-31 renal, 82.3%; with TK-10 renal, 114%; in the assay with ACHN renal it was 103%; in the assay with CAKI-1 renal it was 91.3%. Also, the growth in the assay with A498 renal was 104%; in the assay on MOLT-4 leukemia, 104%; with SR leukemia, 102%; with RPMI-8226 leukemia, 102%; with OVCAR-8 ovarian it was 97.8%; with OVCAR-5 ovarian, 101%. Besides, the growth in the assay with OVCAR-4 ovarian is 101%; in the assay with SK-OV-3 ovarian it was 102%; with IGROV1 ovarian, 110%; with OVCAR-3 ovarian it was 126%; with HS 578T breast, 85.6%; in the assay on NCI/ADR-RES ovarian, 102%.

As to `CCOC(=O)C1C(=O)NC(C(=O)OCC)(C(=O)OCC)C1CC` (stereo not given), the growth with SK-MEL-2 melanoma was 110%; in the assay with SN12C renal, 100%; in the assay on UO-31 renal, 89.5%; in the assay on TK-10 renal it was 115%; in the assay with ACHN renal, 104%; in the assay with CAKI-1 renal, 99.9%. The growth in the assay on A498 renal is 104%; in the assay on CCRF-CEM leukemia, 109%; in the assay on MOLT-4 leukemia it was 113%; with SR leukemia it was 107%; in the assay on OVCAR-8 ovarian it was 108%; with OVCAR-5 ovarian, 105%. Also, the growth was 110% in the assay with OVCAR-4 ovarian; 112% with SK-OV-3 ovarian; 124% in the assay on IGROV1 ovarian; 125% with OVCAR-3 ovarian; 129% in the assay on HS 578T breast; 113% in the assay with NCI/ADR-RES ovarian.

`O=C(N/N=C/c1cccc(O)c1O)c1ccccc1`: the growth is 54.5% in the assay with SK-MEL-2 melanoma; 21.3% in the assay with SN12C renal; 4.38% (active) in the assay with UO-31 renal; 18.6% in the assay with TK-10 renal; 11.5% in the assay on ACHN renal; -20.5% (active) in the assay on CAKI-1 renal. Besides, the growth is 81.1% with A498 renal; 9.39% (active) in the assay on MOLT-4 leukemia; 18.2% with SR leukemia; 32.1% with RPMI-8226 leukemia; 4.99% (active) with OVCAR-8 ovarian; 30.1% in the assay with OVCAR-5 ovarian. Besides, the growth in the assay with OVCAR-4 ovarian was 4.38% (active); in the assay with SK-OV-3 ovarian, 41.2%; in the assay on IGROV1 ovarian, 6.87% (active); in the assay with OVCAR-3 ovarian it was 16.2%; with HS 578T breast, 66.1%; in the assay on NCI/ADR-RES ovarian it was 11%.

In the case of `c1ccc(COc2ccc(Nc3ncnc4c3cnn4-c3ccccc3)cc2)cc1`, the growth is 115% in the assay on SK-MEL-2 melanoma; 97.4% in the assay on SN12C renal; 79.6% in the assay on UO-31 renal; 111% in the assay with TK-10 renal; 104% in the assay on ACHN renal; 99.1% with CAKI-1 renal. For the same molecule, the growth is 77.9% in the assay with A498 renal; 80.8% in the assay with CCRF-CEM leukemia; 93.1% in the assay with MOLT-4 leukemia; 91.9% with SR leukemia; 96.5% in the assay with RPMI-8226 leukemia; 113% with OVCAR-8 ovarian. Further, the growth in the assay on OVCAR-4 ovarian was 91.3%; in the assay on SK-OV-3 ovarian, 108%; in the assay with IGROV1 ovarian, 100%; in the assay on OVCAR-3 ovarian it was 113%; in the assay on HS 578T breast, 109%; in the assay with NCI/ADR-RES ovarian it was 107%.

Take `C/C(=C\CCc1ccoc1)CC/C=C(\C)CCCC1COC(=O)C1` (stereo not given): the growth was 100% with SK-MEL-2 melanoma; 94.8% with SN12C renal; 78.8% in the assay on UO-31 renal; 114% in the assay on TK-10 renal; 97.5% with ACHN renal; 94.4% in the assay on CAKI-1 renal. Besides, the growth in the assay on A498 renal is 91.3%; in the assay on CCRF-CEM leukemia, 93%; in the assay on MOLT-4 leukemia, 92.2%; with SR leukemia, 100%; with RPMI-8226 leukemia, 97.1%; in the assay on OVCAR-8 ovarian it was 95.6%. The growth was 101% in the assay with OVCAR-5 ovarian; 101% in the assay on SK-OV-3 ovarian; 96.1% with IGROV1 ovarian; 105% in the assay on OVCAR-3 ovarian; 97.5% in the assay on HS 578T breast; 101% in the assay with NCI/ADR-RES ovarian.

With `C/C(=C\CCc1ccoc1)CC/C=C(\C)CCCN1CCSCC1`, the growth with SK-MEL-2 melanoma is 85.5%; in the assay on SN12C renal it was 76.7%; in the assay on UO-31 renal it was 62.4%; in the assay with TK-10 renal, 84.9%; in the assay on ACHN renal, 83.8%; in the assay on CAKI-1 renal it was 80.7%. The growth in the assay with A498 renal is 38.2%; in the assay with CCRF-CEM leukemia, 62.9%; in the assay on MOLT-4 leukemia it was 79.6%; in the assay with SR leukemia it was 45.6%; with RPMI-8226 leukemia it was 38.2%; with OVCAR-8 ovarian it was 89.8%. Further, the growth with OVCAR-5 ovarian was 70.1%; with OVCAR-4 ovarian it was 75.3%; with SK-OV-3 ovarian it was 84.6%; in the assay with OVCAR-3 ovarian, 44.4%; in the assay on HS 578T breast, 98.1%; with NCI/ADR-RES ovarian it was 73.8%.
